Assay outcomes from PubChem BioAssay.
Only some compounds are listed: those with a hit (about 1.2% of all), similar ones and a draw of the others.
Mtb betalactam: beta-lactam sensitization of Mtb H37Rv; AID 434955; inhibition, % at 25 µM; 330,000 tested, 0.27% active; M. tuberculosis H37Rv growth with meropenem, percent inhibition; call rule not given here;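 further: growth measured after seven days incubation then overnight dye step; 0% = bacteria only wells and 100% = bacteria with antibiotic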
CCHF vOTU inh-1: CCHFV vOTU protease inhibition | Pep-AMC fluorescence | inhibition, % at 11.5 µM | 370,000 tested, 0.55% active | AID 651958; further: 0% = vehicle wells with enzyme and 100% = no enzyme wells
Rv3671c protease: inhibitors of M. tuberculosis serine protease Rv3671c. P9WHR9. inhibition, % at 5.96 µM. 320,000 tested, 0.048% active. AID 2606; in the data active means inhibition above about 38%;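 further: extracellular domain of Rv3671c used as enzyme; 0% = enzyme with DMSO and 100% = no enzyme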
Mtb UGM inh: inhibitors of M. tuberculosis UDP-galactopyranose mutase; inhibition, % at 10 µM; P9WIQ1; 320,000 tested, 0.06% active; purified UGM, fluorescence polarization probe displacement; AID 504406; in the data active means inhibition above about 10%, passing the limit was not always enough
RecA intein inh: blocks M. tuberculosis RecA intein splicing | cell-free RecA intein splicing, fluorescence | inhibition, % (concentration not given with the values) | 290,000 tested, 0.75% active; in the data active means inhibition above about 30%;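 further: 0% = vehicle wells and 100% = reference inhibitor control wells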
Target sequence (P9WHJ3 whole entry, looked up): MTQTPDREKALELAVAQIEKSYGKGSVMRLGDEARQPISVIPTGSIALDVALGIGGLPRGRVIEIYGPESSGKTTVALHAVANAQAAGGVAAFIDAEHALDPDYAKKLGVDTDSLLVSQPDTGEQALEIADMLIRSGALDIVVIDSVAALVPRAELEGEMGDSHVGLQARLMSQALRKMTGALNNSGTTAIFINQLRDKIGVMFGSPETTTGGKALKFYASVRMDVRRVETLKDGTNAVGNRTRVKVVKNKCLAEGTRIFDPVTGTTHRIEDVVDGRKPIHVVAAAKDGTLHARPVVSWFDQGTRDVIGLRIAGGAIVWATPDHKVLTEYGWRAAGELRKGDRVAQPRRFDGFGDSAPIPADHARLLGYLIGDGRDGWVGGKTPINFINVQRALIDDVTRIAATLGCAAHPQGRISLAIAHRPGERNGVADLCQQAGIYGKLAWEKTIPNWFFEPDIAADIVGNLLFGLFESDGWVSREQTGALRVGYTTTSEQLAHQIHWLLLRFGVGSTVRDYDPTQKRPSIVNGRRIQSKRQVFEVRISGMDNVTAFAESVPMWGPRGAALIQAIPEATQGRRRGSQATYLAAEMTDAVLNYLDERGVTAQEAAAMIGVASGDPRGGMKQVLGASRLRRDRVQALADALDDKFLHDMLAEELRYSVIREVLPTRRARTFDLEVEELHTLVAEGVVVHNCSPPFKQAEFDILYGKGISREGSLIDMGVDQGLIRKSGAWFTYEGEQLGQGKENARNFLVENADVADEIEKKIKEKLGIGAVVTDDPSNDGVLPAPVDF
CCHF vOTU inh-2: confirmation of CCHF virus vOTU protease inhibitors | shares compounds with CCHF vOTU inh-1 | Recombinant CCHFV vOTU, Pep-AMC fluorescence | inhibition, % at 11.5 µM | 1,900 tested, 17% active | AID 686976
An asterisk follows results filed as active; . = no result given. Unless noted, no stated cut-off is given here; in the data, active means inhibition above about 30%; inactive means the rest.

SMILES | Mtb betalactam | CCHF vOTU inh-1 | Rv3671c protease | Mtb UGM inh | RecA intein inh | CCHF vOTU inh-2
COc1ccc(CN2CCN(Cc3ccccc3)C(CCO)C2)cc1OC (stereo unspecified) | -8 | -8 | 3 | -1 | 1 | .
COC(=O)[C@@]12C[C@@H](CC(=O)NCCC(C)C)C(=O)N(CCc3ccc(OC)c(OC)c3)C1=CCC(C)(C)C2 | . | 30* | . | . | . | 2
Cc1cc(C)nc(N2CCC(C(=O)N(C)CCc3ccccc3)CC2)n1 | . | 7 | . | . | . | .
CCc1nnc(N/N=C/c2ccc(N3CCC(C)CC3)c([N+](=O)[O-])c2)n1N | 99 | 88* | -57 | -1 | 27 | -5
O=C(Cn1cnc2c(nnn2Cc2ccccc2F)c1=O)NCC1CCCO1 (stereo unspecified) | -5 | 1 | -1 | -4 | -2 | .
CCCCn1c(N)c(N(CC(C)C)C(=O)c2cccs2)c(=O)[nH]c1=O | -8 | 39* | 9 | 1 | -3 | -13
COc1ccc(N2C(=O)[C@@H]3[C@H](C2=O)[C@H]2c4ccccc4C=CN2[C@@H]3C(C)=O)cc1 | 1 | 92* | -46 | 0 | 11 | 92*
Cc1ccc(S(=O)(=O)Nc2ccc3ccccc3c2[N+](=O)[O-])cc1 | . | 35* | . | . | . | 14
CCCCC[C@@H](C)N1C[C@@H](COCc2ccccc2)Oc2cc(N3CC[C@H](O)C3)ccc2S1(=O)=O | . | 25 | . | . | . | .
O=C(c1ccc(Br)o1)N1CCC(c2nc3ccccc3[nH]2)CC1 | -4 | 34* | -5 | . | 1 | -27
CC(=O)Nc1ccc(S(=O)(=O)NC2=C(N3CCN(C)CC3)C(=O)c3ccccc3C2=O)cc1 | -2 | 53* | -31 | 0 | 7 | 30*
Cc1ccc(NP(=O)(c2ccc(N(C)C)cc2NC(=O)c2cccs2)N2CCOCC2)cc1Cl (stereo unspecified) | 16 | 30* | 2 | 1 | 1 | -25
O=C(NCc1ccc(N2CCCC2=O)cc1)c1cc(COc2c(F)cccc2F)on1 | -3 | 38* | 1 | 1 | 0 | -18
O=S(=O)(Nc1ccc(O)c2ncccc12)c1ccccc1F | . | 62* | . | . | . | 19
CCCCCCCCN1C(=O)[C@H](CC(=O)N2CCN(C(=O)c3ccco3)CC2)C[C@@]2(C(=O)OC)CC(C)(C)CC=C12 | . | 32* | . | . | . | 11
CCOC(=S)SCC(=O)Nc1nc(-c2ccc(Br)cc2)cs1 | 11 | 6 | -29 | -1 | 21 | .
COc1ccc([C@H]2CC(=O)C=C(/C=C/c3ccccc3)C2)cc1OC | 91 | 30* | -3 | 3 | . | 8
C=CCNC(=S)Nc1sc2c(c1C(=O)OCC)CCN(C(=O)OCC)C2 | -3 | 1 | 6 | 2 | -3 | .
COc1cc(/C=N\NC(=O)c2ccc(Cl)cc2)ccc1Oc1ccc([N+](=O)[O-])cn1 | -6 | 2 | -5 | 2 | -2 | .
NC(=O)c1ncn([C@@H]2O[C@H](C(=O)N[C@H](Cc3c[nH]c4ccccc34)C(=O)O)[C@@H](O)[C@H]2O)n1 | . | -2 | . | . | . | .
CCOc1ccc(S(=O)(=O)NCc2ccco2)c2ccccc12 | -2 | 32* | 4 | 2 | 9 | -4
CC(C)[C@H](NC(=O)[C@H](C)NC(=O)OC(C)(C)C)C(=O)N1CCC2CCN(Cc3ccccc3)CC21 (stereo partly specified) | . | 8 | . | . | . | .
N#Cc1cccc(OC[C@@H](O)CN2CCC(C(O)(c3ccccc3)c3ccccc3)CC2)c1 | . | 8 | . | . | . | .
O=C([C@@H]1C[C@H]1c1ccccc1)N1CC[C@H]2[C@H](CCCN2Cc2ccc(F)cc2)C1 | . | 1 | . | . | . | .
O=C(CNc1cccc2ccccc12)N/N=C/C(Br)=C/c1ccccc1 | -5 | 82* | 5 | -2 | 4 | -13
SMILES | Mtb betalactam | CCHF vOTU inh-1 | Rv3671c protease | Mtb UGM inh | RecA intein inh | CCHF vOTU inh-2
COC(=O)[C@]1(C#N)CC(=O)N(C)[C@@H]1c1ccccc1 | . | 1 | . | . | . | .
COCCNC(=O)C[C@H]1CC[C@H]2[C@@H](COc3ccc(NC(=O)Nc4cccc(F)c4)cc3C(=O)N2C)O1 | . | 3 | . | . | . | .
COc1ccc2nc(N3C(=O)C(O)=C(C(=O)c4ccco4)C3c3ccc(OC)c(OC)c3)sc2c1 (stereo unspecified) | . | 34* | . | . | . | 2
CCN(CCO)c1ccc(N=Cc2c(O)n(C)c(=S)[nH]c2=O)cc1 | 1 | 32* | -55 | -1 | -6 | -10
Fc1ccc(-c2nnc(Cc3ccc(Cl)cc3)o2)cc1 | 7 | 30* | 7 | 0 | 3 | -15
O=S(=O)(Nc1ccc(-n2cnnn2)cc1)c1ccccc1F | 3 | 2 | -2 | 4 | . | .
